From PubChem BioAssay AID651946 (Broad Institute, 2012)
Results with a measured potency or affinity are listed apart. Activity calls are given as the source filed them.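 How the source made its calls: active means toxic compound whose fitted half-effect dose of signal loss is at most twice its top tested dose; inconclusive means flat fit losing 30 to 70% signal, or poor fit; inactive means the rest.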

test: cytotoxicity in HeLa cells, dose response, cytotoxicity control, cell-based, plate reader, dry powder (AID 651946); conditions: HeLa viability, ATP luminescence (CellTiter-Glo), 48 h; series mostly up to 26 µM

| SMILES | outcome |
| --- | --- |
| COc1ccc(-c2nnc(SCc3ccccc3)o2)cc1 | inactive |
| Fc1cccc(CSc2nnc(-c3ccccc3)o2)c1 | inactive |
| c1ccc(CSc2nnc(-c3cccnc3)o2)nc1 | inactive |
| Brc1cccc(-c2nnc(SCc3ccccn3)o2)c1 | inactive |
| COc1ccc(-c2nnc(SCc3ccc(Cl)cc3)o2)cc1 | inactive |
| c1ccc(CSc2ncc(-c3ccccc3)o2)cc1 | inactive |
| c1ccc(-n2cc(CSc3nnc(C4CCCC4)o3)nn2)cc1 | inactive |
| FC(F)(F)Oc1ccc(CSc2nnc(-c3ccccc3)o2)cc1 | inactive |
| FC(F)(F)c1ccccc1CSc1nnc(-c2ccccc2)o1 | inactive |
| CS(=O)(=O)c1ccc(-c2nnc(SCc3ccccc3)o2)cc1 | inactive |
| c1ccc(CSc2nnc(C3CCCCC3)o2)cc1 | inactive |
| c1ccc(CCc2nnc(SCc3ccccc3)o2)cc1 | inactive |
| c1ccc(Cn2cc(CSc3nnc(-c4ccccc4)o3)nn2)cc1 | inactive |
| c1ccc(-c2nnc(SCCN3CCOCC3)o2)cc1 | inactive |
| c1ccc(CCc2nnc(-c3ccccc3)o2)cc1 | inactive |
| Cc1ccc(-c2nnc(SCc3ccccn3)o2)cc1 | inactive |
| CSc1nnc(-c2ccccc2)o1 | inactive |
| c1ccc(CSc2nnc(Cc3ccccc3)o2)cc1 | inactive |
| c1ccc(CSc2nnc(-c3ccncc3)o2)nc1 | inactive |

| SMILES | outcome |
| --- | --- |
| Fc1ccccc1CSc1nnc(-c2ccccc2)o1 | inactive |
| COc1ccccc1-c1nnc(SCc2ccccc2)o1 | inactive |
| Fc1ccc(Cn2cc(CSc3nnc(C4CCCC4)o3)nn2)cc1 | inactive |
| CS(=O)(=O)c1ccccc1-c1nnc(SCc2ccccc2)o1 | inactive |
| COc1ccc(CSc2nnc(-c3ccc(Cl)cc3)o2)nc1 | inactive |
| c1ccc(-c2ccc(CSc3nnc(-c4ccccc4)o3)cc2)cc1 | inactive |
| N#Cc1ccc(-c2nnc(SCc3ccccc3)o2)cc1 | inactive |
| Fc1ccc(-c2nnc(SCc3cn(-c4ccccc4)nn3)o2)cc1 | inactive |
| Cc1ccc(-c2nnc(SCc3ccccc3)o2)cc1 | inactive |
| O=S(=O)(Cc1ccccc1)c1nnc(-c2ccccc2)o1 | inactive |
| c1ccc(CSc2nnc(-c3cscn3)o2)cc1 | inactive |
| c1ccc(-c2nnc(SCc3cccnc3)o2)cc1 | inactive |
| Clc1ccc(-c2nnc(SCc3cn(Cc4ccccc4)nn3)o2)cc1 | inactive |
| Fc1ccc(-c2nnc(SCc3ccccn3)o2)cc1 | inactive |
| c1ccc(CSc2nnc(-c3ccccc3)s2)cc1 | inactive |
| Clc1ccccc1CSc1nnc(-c2ccccc2)o1 | inactive |
| FC(F)(F)c1ccc(-c2nnc(SCc3ccccc3)o2)cc1 | inactive |
| CS(=O)(=O)c1cccc(CSc2nnc(-c3ccccc3)o2)c1 | inactive |
